In publication PMC5540273 (PLoS ONE, 2017):

What was measured:
Conditions in all cases: concentration: 1 μM, replicates: in singlicate; n = 1
[1] = tested on: CSNK1G1
[2] = tested on: CSNK1G2
[3] = tested on: CSNK1G3
[4] = tested on: CSNK2A1
[5] = tested on: CSNK2A2
[6] = tested on: T1, CTK
T1 construct: gene MATK

[7] = tested on: DAPK1
[8] = tested on: DAPK2
[9] = tested on: DAPK3
[10] = tested on: T2, DCAMKL1
T2 construct: gene DCLK1

[11] = tested on: T3, DCAMKL2
T3 construct: gene DCLK2

[12] = tested on: T4, DCAMKL3
T4 construct: gene DCLK3

[13] = tested on: DDR1
[14] = tested on: DDR2
[15] = tested on: T5, DLK
T5 construct: gene MAP3K12

[16] = tested on: T6, DMPK2
T6 construct: gene CDC42BPG

[17] = tested on: DMPK
[18] = tested on: T7, DRAK1
T7 construct: gene STK17A

[19] = tested on: T8, DRAK2
T8 construct: gene STK17B

[20] = tested on: DYRK1A
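Note: KINOMEscan kinase panel screen.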

SMILES | %Inh [1] [%] | %Inh [2] [%] | %Inh [3] [%] | %Inh [4] [%] | %Inh [5] [%] | %Inh [6] [%] | %Inh [7] [%] | %Inh [8] [%] | %Inh [9] [%] | %Inh [10] [%] | %Inh [11] [%] | %Inh [12] [%] | %Inh [13] [%] | %Inh [14] [%] | %Inh [15] [%] | %Inh [16] [%] | %Inh [17] [%] | %Inh [18] [%] | %Inh [19] [%] | %Inh [20] [%]
Cc1nn2c(=O)cc(N3CCO[C@H](C)C3)nc2n1Cc1cccc(Cl)c1Cl [GSK2373693] | 10 | 0 | 26 | 50 | 63 | 0 | 37 | 54 | 94.7 | 0 | 6 | 34 | 18 | 0 | 0 | 0 | 1 | 0 | 11 | 48
O=C(Nc1n[nH]c2nc(-c3ccccc3O)ccc12)C1CC1 [SB-711880] | 0 | 0 | 28 | 49 | 84 | 36 | 12 | 0 | 21 | 22 | 0 | 0 | 1 | 0 | 32 | 0 | 0 | 3 | 0 | 9
Nc1cccc(-c2ccc3c(N)n[nH]c3c2)c1 [GSK2193613] | 13 | 0 | 18 | 27 | 61 | 0 | 0 | 6 | 4 | 13 | 0 | 0 | 0 | 0 | 43 | 0 | 33 | 95.1 | 0 | 24
O=C(O)C(F)(F)F.O=c1[nH]ccc2nc(N[C@@H]3CCNC3)nc(Nc3ccc4c(c3)S(=O)(=O)CC4)c12 [GSK2181306] | 85 | 87 | 94.4 | 99.2 | 99.9 | 16 | 99.5 | 97.8 | 99.6 | 95.7 | 84 | 98.4 | 0 | 5 | 72 | 45 | 97.5 | 99.5 | 92.1 | 35
Cc1cccc(Nc2nc(N[C@H]3CCCC[C@H]3N)ncc2C(N)=O)c1.Cl [GSK986310] | 21 | 0 | 37 | 36 | 25 | 0 | 86 | 70 | 59 | 32 | 3 | 35 | 6 | 0 | 19 | 21 | 59 | 4 | 18 | 26
CCNc1nccc(-c2c(-c3ccc(F)cc3)ncn2C2CCN(C)CC2)n1 | 7 | 1 | 0 | 44 | 17 | 100 | 24 | 15 | 10 | 13 | 0 | 5 | 70 | 4 | 0 | 8 | 0 | 16 | 0 | 0
CN1CCN(Cc2ccc(NC(=O)Nc3ccc(N(C)c4ccnc(Nc5ccc(CS(C)(=O)=O)cc5)n4)cc3)cc2)CC1.Cl [GW827654] | 0 | 0 | 0 | 100 | 22 | 16 | 8 | 0 | 0 | 44 | 18 | 30 | 99.4 | 100 | 64 | 57 | 0 | 10 | 21 | 0
NCCC(NC(=O)c1cc(Br)c(-c2ccnc3[nH]ccc23)s1)c1ccccc1.O=C(O)C(F)(F)F.O=C(O)C(F)(F)F (centres unmarked) [GSK1307810] | 83 | 99 | 99.2 | 98.9 | 94.7 | 0 | 6 | 28 | 29 | 25 | 0 | 0 | 0 | 26 | 33 | 99.8 | 64 | 74 | 0 | 44
CC(C)NCC(Cc1ccccc1)NC(=O)c1cc(Br)c(-c2ccnc3[nH]ccc23)s1.Cl.Cl (centres unmarked) [GSK1383281] | 13 | 14 | 29 | 59 | 46 | 0 | 18 | 0 | 37 | 34 | 0 | 54 | 0 | 13 | 24 | 50 | 32 | 0 | 4 | 17
O=C1NC(=O)C(c2ccccc2Cl)=C1Nc1cccc(Cl)c1 [SB-342409] | 14 | 0 | 26 | 0 | 0 | 24 | 0 | 0 | 15 | 13 | 10 | 14 | 9 | 0 | 0 | 75 | 1 | 1 | 0 | 61
